The list is not random: actives were taken first. Their share in the collection is about 9.4%.
Pf growth 96h – P. falciparum growth inhibition at 96 hour, primary screen for plastid delayed-death inhibitors; Potency, µM (titrated, usually from 28.7 µM), inactives show at the highest dose activity change, negative = inhibition, actives largely listed as inhibitors; actives 6.9% (n = 320,000); AID 504834; P. falciparum luciferase reporter growth, 96 h; further: on the % scale 0 is the no-effect control and ±100 the full control effect
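P. falciparum expressing integrated firefly luciferase grown in erythrocytes (2% hematocrit, 0.05% parasitemia final) with compounds for 96 hours at 37 C, 5% CO2. Growth inhibition read as loss of luminescence after adding luciferase detection reagent.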
SARS PLpro yeast – blocks SARS-CoV papain-like protease in a yeast assay. actives 0.19% (n = 330,000). Potency, µM (doses to about 32.9 µM), for inactives: at the highest dose activity, positive = growth rescue, usual class: activators. S. cerevisiae expressing SARS-CoV PLpro, growth rescue; calls by dose curve; further: 0% is about no effect; nearly all actives have a fitted effect of over 55% in size
Pf growth 48h – P. falciparum growth inhibition at 48 hours (one generation) | P. falciparum luciferase growth in erythrocytes, 48 h | Potency, µM (highest dose often 28.7 µM), for the others: at the top dose activity change, negative = inhibition, usual class: inhibitors | actives 5.9% (n = 310,000) | AID 504832; further: on the % scale 0 is the no-effect control and ±100 the full control effect
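Compounds are pin-transferred into medium, infected erythrocytes (2% hematocrit, 0.1% parasitemia final) are added, and plates sit one parasite generation at 37 C in 5% CO2. Detection reagent is then added and luminescence measured.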
AMA1 RON2 block – inhibitors of Plasmodium falciparum AMA1-RON2 interaction. AlphaScreen AMA1-biotinylated RON2 peptide binding. Potency, µM (doses to about 58.2 µM), without a hit: at the top dose activity change, negative = inhibition, hits mostly inhibitors. actives 0.2% (n = 360,000);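 further: 0% = vehicle wells and -100% = peptide control; nearly all actives have a fitted effect of over 45% in size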
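AMA1 (3D7) with his tag at 25 nM final met compounds first, then biotinylated RON2 peptide at 25 nM; detection used donor plus acceptor beads, 10 µg/mL apiece, read by AlphaScreen after 30 min at room temperature.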
Starred values were filed as active, the others as inactive; [ ] = another dose, or the depositor's remark. Unless noted, the call rests on the fitted dose curve; in most records, active means well fitted curve in the direction sought with a large enough effect; inconclusive means small, poorly fitted or top-dose-only effect, or another doubt; inactive means no such curve, though single readings can be large; an effect the other way counts as inactive or inconclusive. Potency means the concentration at half of the fitted maximal effect.

How did O=C(CN1CCN(C(=O)c2ccco2)CC1)Nc1cc(S(=O)(=O)N2CCCC2)ccc1Cl do in these assays?
AMA1 RON2 block: -13%

Results for CC(=O)N1CCN(CCN(CC2C(C)C=C(C)CC2C)C(C)=O)CC1 (stereo not drawn) ?
SARS PLpro yeast: 1%; Pf growth 48h: -2%; AMA1 RON2 block: 3%

Results for C=CCN1CC[C@]23CCCCC2[C@H]1Cc1ccc(O)cc13 (stereo partly drawn) ?
Pf growth 96h: 15µM*; Pf growth 48h: inconclusive

Results for CCC(=O)N1CCc2cc(S(=O)(=O)N(C)c3ccc(OC)cc3OC)ccc21 ?
Pf growth 96h: 35%; SARS PLpro yeast: -2%; Pf growth 48h: -4%; AMA1 RON2 block: -6%

What do the screens show for `CC(C)c1cccc(C(C)C)c1NC(=O)COC(=O)c1ccc(OCC(=O)Nc2cccc(C(F)(F)F)c2)cc1`?
Pf growth 96h: inconclusive; SARS PLpro yeast: 9%; Pf growth 48h: inconclusive; AMA1 RON2 block: -2%

What do the screens show for `CCn1c(=O)c2cc(C(=O)NC(C)C)sc2c2ccccc21`?
Pf growth 96h: inconclusive; SARS PLpro yeast: 2%; Pf growth 48h: -15%; AMA1 RON2 block: -16%

How did Oc1ccc(Cl)cc1CNCc1ccc(C(F)(F)F)cc1 do in these assays?
Pf growth 96h: 5.9µM*; SARS PLpro yeast: 6%; Pf growth 48h: 1.2µM*; AMA1 RON2 block: 57%

What do the screens show for `Cc1ccc(-n2cnc3c(=O)[nH]cnc32)cc1`?
AMA1 RON2 block: -8%

Results for CCCn1c(N)c(N(CCOC)C(=O)c2cccc(C(F)(F)F)c2)c(=O)[nH]c1=O ?
Pf growth 96h: 20%; SARS PLpro yeast: 3%; Pf growth 48h: 19%; AMA1 RON2 block: 5%

What do the screens show for `COc1ccc(NC(=O)C2CCC(CNS(=O)(=O)c3cccs3)CC2)cc1` (stereo not drawn)?
Pf growth 96h: 13µM*; SARS PLpro yeast: 1%; Pf growth 48h: 4%; AMA1 RON2 block: 0%

Results for COc1ccc(-n2nnc3c(SCC(=O)c4ccccc4)ncnc32)cc1 ?
Pf growth 96h: 1.9µM*; SARS PLpro yeast: 7%; Pf growth 48h: -4%; AMA1 RON2 block: 3%

Results for O=C(CSc1nnc(Cn2c(=O)sc3ccccc32)n1CCc1ccccc1)N1CCOCC1 ?
Pf growth 96h: inconclusive; SARS PLpro yeast: 1%; Pf growth 48h: 9.3µM*; AMA1 RON2 block: 3%

What do the screens show for `C=CCn1c(CCNC(=O)c2cccs2)nnc1SCC(=O)Nc1cccc(C(C)=O)c1`?
Pf growth 96h: 9.3µM*; SARS PLpro yeast: 3%; Pf growth 48h: 0%; AMA1 RON2 block: -2%

Results for CN(CCc1ccccc1)C(=O)c1ccc(NC(=O)Cc2cccc(NC(=O)C3CCN(C(=O)C4CCCCC4)CC3)c2)cc1 ?
AMA1 RON2 block: -19%

What do the screens show for `O=C(CCCCn1c(=O)c2ccccc2n(Cc2ccccc2)c1=O)NC1CCN(Cc2ccccc2)CC1`?
Pf growth 96h: -10%; SARS PLpro yeast: 2%; Pf growth 48h: 5.9µM*; AMA1 RON2 block: -3%

What do the screens show for `CC(=O)Oc1ccccc1/C=C/c1nc2ccccc2c(=O)o1`?
Pf growth 96h: 35%; SARS PLpro yeast: -3%; Pf growth 48h: 1.5µM*; AMA1 RON2 block: 5%

Results for CCOc1ccccc1OCC(=O)Nc1c(C)n(C)n(-c2ccccc2)c1=O ?
Pf growth 96h: -6%; SARS PLpro yeast: 0%; Pf growth 48h: -7%; AMA1 RON2 block: 4%[11.6 µM]

Results for CCOC(=O)Cn1nnnc1CN(Cc1cccs1)Cc1cc2cc(C)ccc2[nH]c1=O ?
SARS PLpro yeast: 8%; Pf growth 48h: -15%; AMA1 RON2 block: -3%

How did COc1cc(NS(=O)(=O)c2ccc(C)c(C)c2)c(OC)cc1Cl do in these assays?
Pf growth 96h: 6.6µM*; SARS PLpro yeast: -24%; Pf growth 48h: -4%; AMA1 RON2 block: 5%

What do the screens show for `Cc1ccc(C(=O)Nc2nc3ccc(S(C)(=O)=O)cc3s2)cc1C`?
Pf growth 96h: 32%; SARS PLpro yeast: -2%; AMA1 RON2 block: 1%

Results for COC(=O)C1=C(C)N(c2ccc(OC)cc2)C(C)=C(C(=O)OC)C1c1ccc(OC)cc1 ?
Pf growth 96h: inconclusive; SARS PLpro yeast: -11%; Pf growth 48h: inconclusive; AMA1 RON2 block: -13%
